These results are taken from PubChem BioAssay (NCI).

Molecules are shown by their SMILES. Compounds without any hit were thinned out: in the full panel of roughly 79,000, 15% have a hit. Unmarked numbers belong to inactive results. Activity calls are given as the source filed them. Rule as the data show it: active = growth inhibition above about 70%; inactive = the rest.

Experiment [1] in a line: NCI Yeast Anticancer Drug Screen. Data for the rad50 strain (AID 155).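 Also: 0% = growth of vehicle-only cultures of the same strain.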 As to conditions: S. cerevisiae rad50 strain growth inhibition, stronger effect = higher value. In a few lines: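 Inhibition values express reduced yeast growth in compound-treated cultures relative to vehicle-treated controls.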
Experiment [2] in a line: NCI Yeast Anticancer Drug Screen. Data for the mec2-1 strain (AID 157). Particulars: S. cerevisiae mec2-1 strain, stronger effect = higher value. In a few lines: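 Using mec2-1 yeast: add compound, measure growth, express inhibition versus vehicle-treated cultures.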
The nature of experiment [3]: NCI Yeast Anticancer Drug Screen. Data for the sgs1 mgt1 strain (AID 161).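 Also: 0% = growth of cultures given vehicle only.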 Particulars: S. cerevisiae sgs1 mgt1 strain, stronger effect = higher value. A digest of the protocol:
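This yeast growth screen uses a strain with defined DNA-repair lesions; compound-treated growth is compared with vehicle-treated growth.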

Experiment [4] in a line: NCI Yeast Anticancer Drug Screen. Data for the cln2 rad14 strain (AID 165).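 Also: 0% = growth equal to vehicle treated cultures.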 Particulars: S. cerevisiae cln2 rad14 strain, stronger effect = higher value. A digest of the protocol: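 Yeast strain cln2 rad14, bearing defects in cell cycle control and DNA repair, serves as the test system; values reflect growth inhibition compared with vehicle.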
Experiment [5] in a line: NCI Yeast Anticancer Drug Screen. Data for the bub3 strain (AID 167). As to conditions: S. cerevisiae bub3 mutant strain, stronger effect = higher value. In a few lines:
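Steps: expose the mutant yeast strain to compound; grow alongside vehicle-treated cultures; measure growth; express inhibition against the vehicle cultures.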

Experiment [6] is described as follows: NCI Yeast Anticancer Drug Screen. Data for the mlh1 rad18 strain (AID 175). As to conditions: S. cerevisiae mlh1 rad18 strain growth inhibition, stronger effect = higher value. A digest of the protocol:
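Steps: expose repair-defective yeast to compound; measure growth; express inhibition against vehicle-treated controls.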

[7] abbreviates: at 5.0 µM (retest, dose inferred, filed as 0.5).
Where [8] appears, read: at 50.0 µM (retest, dose inferred, filed as 5.0).

Take `O=C(NCCCCCCNC(=O)n1cc(F)c(=O)[nH]c1=O)NC1C(O)OC(CO)C(O)C1O` (stereo not given): the growth inhibition is 63% in experiment [1] (setting [7]); 89% (active) in experiment [1] (setting [8]); 93.9% (active) in experiment [1] (at 50.0 µM); 80% (active) in experiment [2] (setting [7]); 96% (active) in experiment [2] (setting [8]); 97.6% (active) in experiment [2] (at 50.0 µM). Further, the growth inhibition in experiment [3] (setting [7]) was 83% (active); in experiment [3] (setting [8]), 93% (active); in experiment [3] (at 50.0 µM), 93.1% (active); in experiment [4] (setting [7]), 34%; in experiment [4] (setting [8]), 84% (active); in experiment [4] (at 50.0 µM) it was 51%. The growth inhibition is 22% in experiment [5] (setting [7]); 90% (active) in experiment [5] (setting [8]); 80% (active) in experiment [5] (at 50.0 µM); 48% in experiment [6] (setting [7]); 90% (active) in experiment [6] (setting [8]); 88.2% (active) in experiment [6] (at 50.0 µM).

With `O=C(Sc1ccccc1)C1OC12CCCCC2` (stereo not given), the growth inhibition in experiment [1] (setting [7]) is -160%; in experiment [1] (setting [8]) it was -116%; in experiment [1] (at 50.0 µM), 50.5%; in experiment [2] (setting [7]), -48%; in experiment [2] (setting [8]), -44%; in experiment [2] (at 50.0 µM), 31.2%. The growth inhibition in experiment [3] (setting [7]) is -68%; in experiment [3] (setting [8]) it was -47%; in experiment [3] (at 50.0 µM) it was 63.8%; in experiment [4] (setting [7]), -62%; in experiment [4] (setting [8]) it was -75%; in experiment [4] (at 50.0 µM), -8.05%. Further, the growth inhibition was -65% in experiment [5] (setting [7]); -57% in experiment [5] (setting [8]); 8.8% in experiment [5] (at 50.0 µM); -122% in experiment [6] (setting [7]); -90% in experiment [6] (setting [8]); 50.1% in experiment [6] (at 50.0 µM).

As for `COc1ccc(C(=O)c2cc(Cl)ccc2N)cc1`, the growth inhibition in experiment [1] (setting [7]) is 16%; in experiment [1] (setting [8]), 93% (active); in experiment [1] (at 50.0 µM) it was 99% (active); in experiment [2] (setting [7]), -1%; in experiment [2] (setting [8]) it was 87% (active); in experiment [2] (at 50.0 µM), 98.2% (active). In addition, the growth inhibition in experiment [3] (setting [7]) was 8%; in experiment [3] (setting [8]), 91% (active); in experiment [3] (at 50.0 µM), 99.1% (active); in experiment [4] (setting [7]) it was -8%; in experiment [4] (setting [8]), 71% (active); in experiment [4] (at 50.0 µM), 92.1% (active). The growth inhibition in experiment [5] (setting [7]) is 1%; in experiment [5] (setting [8]), 73% (active); in experiment [5] (at 50.0 µM), 99.2% (active); in experiment [6] (setting [7]), -1%; in experiment [6] (setting [8]), 95% (active); in experiment [6] (at 50.0 µM), 94.2% (active).

As to `CC(C)CCN(CCC(C)C)C(=S)Nc1ccccc1`, the growth inhibition in experiment [1] (setting [7]) is -13%; in experiment [1] (setting [8]), 87% (active); in experiment [1] (at 50.0 µM), 92.7% (active); in experiment [2] (setting [7]) it was 6%; in experiment [2] (setting [8]), 93% (active); in experiment [2] (at 50.0 µM), 89.2% (active). The growth inhibition in experiment [3] (setting [7]) was -20%; in experiment [3] (setting [8]), 89% (active); in experiment [3] (at 50.0 µM), 86.8% (active); in experiment [4] (setting [7]) it was -22%; in experiment [4] (setting [8]), 89% (active); in experiment [4] (at 50.0 µM), 90.8% (active). Also, the growth inhibition in experiment [5] (setting [7]) is -7%; in experiment [5] (setting [8]), 94% (active); in experiment [5] (at 50.0 µM), 92% (active); in experiment [6] (setting [7]) it was -7%; in experiment [6] (setting [8]) it was 94% (active); in experiment [6] (at 50.0 µM), 92.5% (active).

In the case of `COc1ccc(N(C)Sc2ccccc2)cc1`, the growth inhibition in experiment [1] (setting [7]) is -12%; in experiment [1] (setting [8]), 64%; in experiment [1] (at 50.0 µM), 88.2% (active); in experiment [2] (setting [7]), 18%; in experiment [2] (setting [8]) it was 65%; in experiment [2] (at 50.0 µM) it was 49.1%. In addition, the growth inhibition was -14% in experiment [3] (setting [7]); 24% in experiment [3] (setting [8]); 67.1% in experiment [3] (at 50.0 µM); 9% in experiment [4] (setting [7]); 63% in experiment [4] (setting [8]); 35.6% in experiment [4] (at 50.0 µM). Moreover, the growth inhibition in experiment [5] (setting [7]) is 12%; in experiment [5] (setting [8]), 90% (active); in experiment [5] (at 50.0 µM) it was 69.7%; in experiment [6] (setting [7]) it was -10%; in experiment [6] (setting [8]), 97% (active); in experiment [6] (at 50.0 µM), 71.3% (active).

With `COc1ccc2c(c1)CC[C@@H]1[C@@H]2CC[C@]2(C)/C(=N/OCCN3CCCC3)CC[C@@H]12`, the growth inhibition is 95% (active) in experiment [1] (setting [7]); 99% (active) in experiment [1] (setting [8]); 89.5% (active) in experiment [1] (at 50.0 µM); 38% in experiment [2] (setting [7]); 99% (active) in experiment [2] (setting [8]); 91.8% (active) in experiment [2] (at 50.0 µM). The growth inhibition in experiment [3] (setting [7]) was 24%; in experiment [3] (setting [8]), 96% (active); in experiment [3] (at 50.0 µM), 92.1% (active); in experiment [4] (setting [7]), 46%; in experiment [4] (setting [8]), 98% (active); in experiment [4] (at 50.0 µM), 89.7% (active). The growth inhibition in experiment [5] (setting [7]) is 49%; in experiment [5] (setting [8]), 97% (active); in experiment [5] (at 50.0 µM), 91.1% (active); in experiment [6] (setting [7]) it was 39%; in experiment [6] (setting [8]), 99% (active); in experiment [6] (at 50.0 µM) it was 91.1% (active).

With `FC(F)(F)c1cc(NC(=S)SC2CCCCC2)ccc1Cl`, the growth inhibition in experiment [1] (setting [7]) was 12%; in experiment [1] (setting [8]) it was 97% (active); in experiment [1] (at 50.0 µM), 41%; in experiment [2] (setting [7]), 4%; in experiment [2] (setting [8]) it was 99% (active); in experiment [2] (at 50.0 µM), 79.2% (active). For the same compound, the growth inhibition was 4% in experiment [3] (setting [7]); 98% (active) in experiment [3] (setting [8]); 88% (active) in experiment [3] (at 50.0 µM); -16% in experiment [4] (setting [7]); 97% (active) in experiment [4] (setting [8]); 88.8% (active) in experiment [4] (at 50.0 µM). The growth inhibition is 12% in experiment [5] (setting [7]); 98% (active) in experiment [5] (setting [8]); 85.9% (active) in experiment [5] (at 50.0 µM); 16% in experiment [6] (setting [7]); 97% (active) in experiment [6] (setting [8]); 90% (active) in experiment [6] (at 50.0 µM).

Consider `CC(C)(C)c1ccc(Br)c(CCC(=O)NO)c1`, for which the growth inhibition in experiment [1] (setting [7]) was -2%; in experiment [1] (setting [8]), 94% (active); in experiment [1] (at 50.0 µM), 97% (active); in experiment [2] (setting [7]), -1%; in experiment [2] (setting [8]), 98% (active); in experiment [2] (at 50.0 µM), 98.6% (active). In addition, the growth inhibition was -15% in experiment [3] (setting [7]); 96% (active) in experiment [3] (setting [8]); 97% (active) in experiment [3] (at 50.0 µM); -3% in experiment [4] (setting [7]); 91% (active) in experiment [4] (setting [8]); 98.7% (active) in experiment [4] (at 50.0 µM). Moreover, the growth inhibition in experiment [5] (setting [7]) was -1%; in experiment [5] (setting [8]) it was 96% (active); in experiment [5] (at 50.0 µM), 97.7% (active); in experiment [6] (setting [7]), 9%; in experiment [6] (setting [8]), 98% (active); in experiment [6] (at 50.0 µM), 97.8% (active).

`O=C1/C(=C/c2ccc([N+](=O)[O-])cc2)CNC/C1=C\c1ccc([N+](=O)[O-])cc1`: the growth inhibition in experiment [1] (setting [7]) was 74% (active); in experiment [1] (setting [8]), 99% (active); in experiment [1] (at 50.0 µM), 77% (active); in experiment [2] (setting [7]), 87% (active); in experiment [2] (setting [8]) it was 99% (active); in experiment [2] (at 50.0 µM) it was 87.5% (active). Also, the growth inhibition is 93% (active) in experiment [3] (setting [7]); 99% (active) in experiment [3] (setting [8]); 85.5% (active) in experiment [3] (at 50.0 µM); 73% (active) in experiment [4] (setting [7]); 97% (active) in experiment [4] (setting [8]); 74% (active) in experiment [4] (at 50.0 µM). For the same compound, the growth inhibition in experiment [5] (setting [7]) was 90% (active); in experiment [5] (setting [8]), 99% (active); in experiment [5] (at 50.0 µM), 83.8% (active); in experiment [6] (setting [7]) it was 96% (active); in experiment [6] (setting [8]), 99% (active); in experiment [6] (at 50.0 µM), 75.7% (active).

For `CC1CC2(C)ON=C(c3ccccc3)N2c2ccccc2S1` (stereo not given), the growth inhibition in experiment [1] (setting [7]) was -25%; in experiment [1] (setting [8]), 98% (active); in experiment [1] (at 50.0 µM), 87.7% (active); in experiment [2] (setting [7]), -4%; in experiment [2] (setting [8]), 93% (active); in experiment [2] (at 50.0 µM), 90% (active). For the same compound, the growth inhibition is -24% in experiment [3] (setting [7]); 94% (active) in experiment [3] (setting [8]); 82.7% (active) in experiment [3] (at 50.0 µM); -6% in experiment [4] (setting [7]); 97% (active) in experiment [4] (setting [8]); 87% (active) in experiment [4] (at 50.0 µM). The growth inhibition in experiment [5] (setting [7]) was 10%; in experiment [5] (setting [8]), 97% (active); in experiment [5] (at 50.0 µM) it was 87% (active); in experiment [6] (setting [7]) it was 4%; in experiment [6] (setting [8]), 98% (active); in experiment [6] (at 50.0 µM), 83.7% (active).
